27 compounds from PubChem BioAssay (NCATS) can be followed below.

Records with an inconclusive call do not appear. Entries that show only a call come without a potency. Active and inactive are the calls of the source. Calls come from the whole dose curve; as a rule, active = well fitted inhibition curve with a large enough effect; inconclusive = small, poorly fitted or top-dose-only effect; inactive = no such curve, though single readings can be large or run the other way.

For assay [1], the system named is Zika virus NS2B-NS3 protease (unlinked complex). The assay can be described thus: Primary screen GU Rhodamine qHTS for Zika virus inhibitors: Unlinked NS2B-NS3 protease assay (AID 1347159). Note: nearly all actives have a fitted effect of over 60% in size. In outline: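 Percent inhibition derives from the 15-min fluorescence change (ex 480, em 540 nm), normalized to no-enzyme and no-inhibitor wells. Reactions contained 25 nM NS2B-NS3 complex and 1.5 microM substrate in 10 mM Tris-HCl pH 8.0.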
Background: qHTS replaces the single test concentration by a dilution series.

Assay [2] has as its system Zika virus NS2B-NS3 protease (linked construct). The assay can be described thus: Primary screen NINDS Rhodamine qHTS for Zika virus inhibitors (AID 1347160). Note: nearly all actives have a fitted effect of over 55% in size. In outline:
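In 10 mM Tris-HCl pH 8.0 containing 0.01% Tween 20, linked NS2B-NS3 protease (25 nM final) is exposed to test compounds for 15 min. Cleavage of 1.5 microM Rhodamine110 substrate is tracked by fluorescence over 15 min.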

Regarding `CNc1nc(Cc2ccccc2)nc2c1CCNC[C@@H]2C`, the Potency result in assay [1] and in assay [2] was “inactive” in each case.
As to `C=C(C(=O)OC)[C@]12O[C@@](C)(CC[C@@]3(O)/C(=C\C)C(=O)O[C@]3(C)C[C@@H]1OC(=O)C(CO)CN1CCCC1C(=O)O)CC2=O` (some centres undefined), the Potency entry in assay [1] and in assay [2] was “inactive” in each case.
As to `C=C1CC2C(C)(CCC(=O)O)C(C(C)(C)O)CCC2(C)C2(C(=O)OC)C(=O)C(C)(O)C(=O)C12C` (centres undefined), the Potency result in assay [1] and in assay [2] was “inactive” each time.
As for `Cc1onc(-c2ccccc2Cl)c1C(=O)N(C)c1ccc(Cl)cc1`, the Potency result in assay [1] and in assay [2] was “inactive” throughout.
Take `CC1=CC(=O)CC(C)(C)[C@@]1(O)/C=C/C(C)O[C@@H]1O[C@H](CO)[C@@H](O)[C@H](O)[C@H]1O` (some centres undefined): the Potency entry in assay [1] and in assay [2] was “inactive” in each case.
As for `Cc1ccc(COC(=O)N2CC[C@@H](CNc3ncccn3)[C@@H](F)C2)cc1`, the Potency entry in assay [1] and in assay [2] was “inactive” throughout.
`COc1c(O[C@@H]2O[C@H](CO)[C@@H](O)[C@H](O)[C@H]2O)c(CCC(=O)O)cc2ccoc12`: the Potency entry in assay [1] and in assay [2] was “inactive” throughout.
Turning to `C=CC(C)(O)CC/C=C(\C)C1CC=C(C)C(=O)O1` (centres undefined), the Potency result in assay [1] and in assay [2] was “inactive” throughout.
Turning to `CC(C)=C1CC2[C@](C)(CC[C@@H](OC(=O)C3(C)OC3C)[C@@]2(C)O)CC1=O` (some centres undefined), the Potency result in assay [1] and in assay [2] was “inactive” in each case.
As for `CC1(C)C=Cc2c(ccc3c2N=C2C(C)(C)[C@@H]4C[C@]56CCCN5C(=O)[C@@]4(C[C@]23O)NC6=O)O1`, the Potency result in assay [1] and in assay [2] was “inactive” throughout.
As for `CC1(C(=O)O)CCCC2(C)C3CCC4CC3(CCC12)CC4(O)CO` (centres undefined), the Potency result in assay [1] and in assay [2] was “inactive” throughout.
With `C=C(CCO)C(=O)OCC1OCC(OC(=O)C(=C)CCO[C@@H]2O[C@H](CO)[C@@H](O)[C@H](O)[C@H]2O)C(O)C1O` (some centres undefined), the Potency entry in assay [1] and in assay [2] was “inactive” throughout.
Turning to `Cc1occc(=O)c1O[C@@H]1O[C@H](COC(=O)CC(C)(O)CC(=O)O)[C@@H](O)[C@H](O)[C@H]1O` (some centres undefined), the Potency result in assay [1] and in assay [2] was “inactive” throughout.
On to `CC(C)(O)c1ccc2c(c1)C(=O)C[C@H]1[C@](C)(C(=O)O)CCC[C@]21C`, for which the Potency entry in assay [1] and in assay [2] was “inactive” each time.
With `CC(=O)OC12CC(C)C(O)C1/C=C(/COC1OC(CO)C(O)C(O)C1O)CCC1C(/C=C(\C)C2=O)C1(C)C` (centres undefined), the Potency result in assay [1] and in assay [2] was “inactive” in each case.
Regarding `Cc1ccc(Nc2nnc(-c3ccc([N+](=O)[O-])cc3)o2)cc1Cl`, the Potency entry in assay [1] and in assay [2] was “inactive” in each case.
In the case of `CC1=CC(=O)CC(C)(C)C1CCC(C)O[C@@H]1O[C@H](CO)[C@@H](O)[C@H](O)[C@H]1O` (some centres undefined), the Potency entry in assay [1] and in assay [2] was “inactive” throughout.
Consider `C=C1CC[C@@]2(OC1)O[C@H]1CC3C4CC=C5C[C@@H](O[C@@H]6O[C@@H](C)[C@H](O)[C@@H](O)[C@H]6O)C[C@@H](O[C@@H]6O[C@H](C)[C@H](O)[C@H](O)[C@H]6O[C@@H]6O[C@@H](C)[C@H](O)[C@@H](O)[C@H]6O)[C@]5(C)C4CC[C@]3(C)[C@H]1[C@@H]2C` (some centres undefined), for which the Potency result in assay [1] and in assay [2] was “inactive” in each case.
Turning to `C[C@@H]1O[C@@H](OC(=O)Cc2ccccc2)[C@H](O)[C@H](O)[C@H]1O`, the Potency entry in assay [1] and in assay [2] was “inactive” each time.
For `C[C@H]1[C@H](C)CC[C@]2(C(=O)OC3OC(CO)C(O)C(O)C3O)CC[C@]3(C(=O)O)C(=CCC4[C@@]5(C)CC[C@H](O[C@@H]6O[C@@H](C)[C@H](OC7OC(CO)C(O)C(O)C7O)[C@@H](O)[C@H]6O)C(C)(C)C5CC[C@]43C)[C@H]12` (some centres undefined), the Potency result in assay [1] and in assay [2] was “inactive” each time.
On to `Cc1ccccc1-c1cc(N2CCN(C)CC2)ncc1N(C)C(=O)C(C)(C)c1cc(C(F)(F)F)cc(C(F)(F)F)c1`, for which the Potency entry in assay [1] and in assay [2] was “inactive” in each case.
As for `COc1c2c(c(C)c3c1C(=O)OC3)OC1(C)CC(O)C34OC(O)(CCC3(C)C1C2)OC4(C)C` (centres undefined), the Potency result in assay [1] and in assay [2] was “inactive” throughout.
As to `O=C(OC[C@H]1O[C@H](O[C@H]2CO[C@H](CO)[C@@H](O)[C@@H]2O)[C@H](O)[C@@H](O)[C@H]1O)c1ccccc1`, the Potency entry in assay [1] and in assay [2] was “inactive” each time.
Consider `COc1cn(-c2ccc(-n3cccn3)cc2F)nc(-c2ccnn2-c2ccccc2)c1=O`, for which the Potency entry in assay [1] and in assay [2] was “inactive” throughout.
In the case of `CC1(C)CC[C@]2(C(=O)O)CC[C@]3(C)C(=CCC4[C@@]5(C)C[C@@H](O)[C@H](O)[C@](C)(CO)C5CC[C@]43C)[C@@H]2[C@@H]1O` (some centres undefined), the Potency result in assay [1] and in assay [2] was “inactive” each time.
On to `C=C(CCO)C(=O)OCC1OCC(OC(=O)C(=C)CCO[C@@H]2O[C@H](COC(=O)C(=C)CCO[C@@H]3O[C@H](CO)[C@@H](O)[C@H](O)[C@H]3O)[C@@H](O)[C@H](O)[C@H]2O)C(O)C1O` (some centres undefined), for which the Potency result in assay [1] and in assay [2] was “inactive” in each case.
Take `CC1(C)CC[C@]2(C(=O)O[C@@H]3O[C@H](CO)[C@@H](O)[C@H](O)[C@H]3O)CC[C@]3(C)C(=CCC4[C@@]5(C)CC[C@H](O[C@@H]6O[C@H](C(=O)O)[C@@H](O[C@@H]7O[C@H](CO)[C@@H](O)[C@H](O)[C@H]7O)[C@H](O)[C@H]6O)C(C)(C)C5CC[C@]43C)C2C1` (some centres undefined): the Potency entry in assay [1] and in assay [2] was “inactive” throughout.
